From PubChem BioAssay (Tox21)
Results filed as inconclusive are left out. The source made the active and inactive calls. Unless noted, the call rests on the fitted dose curve.

Legend:
[1] = qHTS assay to identify small molecule agonists of the vitamin D receptor (VDR) signaling pathway - cell viability counter screen (AID 743224; active means well fitted curve in the direction sought with a large enough effect in the repeat runs; an effect the other way counts as inactive or inconclusive; further: series mostly up to about 63 µM; on the % scale 0 is the no-effect control and ±100 the full control effect; nearly all actives have a fitted effect of over 50% in size)
Outline: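 In parallel with the bla FRET readout, cytotoxicity toward VDR-bla cells after 16 h compound exposure was assessed by CellTiter-Glo, with luminescence recorded after a 30 min room-temperature incubation.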

[2] = qHTS assay to identify small molecule antagonists of the vitamin D receptor (VDR) signaling pathway - cell viability counter screen (AID 743225; active means well fitted curve in the direction sought with a large enough effect in the repeat runs; an effect the other way counts as inactive or inconclusive; further: on the % scale 0 is the no-effect control and ±100 the full control effect; nearly all actives have a fitted effect of over 50% in size)
Outline: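 Compounds were pinned onto VDR-bla HEK 293T cells together with 1-alpha,25-dihydroxyvitamin D3 at 3 nM final. After 16 h at 37C and 5% CO2 plus the reporter readout, cell viability was measured by CellTiter-Glo luminescence (30 min, room temperature).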

[3] = qHTS assay to identify small molecule agonists of the NFkB signaling pathway (AID 1159509; active means well fitted curve in the direction sought with a large enough effect in the signal ratio in the repeat runs, not every such curve was filed as active; the % refers to the signal ratio; further: series mostly up to about 61 µM; on the % scale 0 is the no-effect control and ±100 the full control effect)
Outline: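 Pathway activation was measured in ME-180 cells stably expressing beta-lactamase under NF-kB response element control. Substrate cleavage was read as the 460/530 nm emission shift after 5 hr compound incubation.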

[4] = qHTS assay to identify small molecule agonists of the NFkB signaling pathway - cell viability counter screen (AID 1159515); further: series mostly up to about 61 µM; on the % scale 0 is the no-effect control and ±100 the full control effect; nearly all actives have a fitted effect of over 55% in size
Outline: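 Plate 2,000 NFkB-bla ME-180 cells/well; incubate overnight. Add compounds, 5 hr at 37 C. Add FRET substrate, 1.5 hr RT. Add CellTiter-Glo, 30 min RT; read luminescence.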

[5] = qHTS assay to identify small molecule agonists of the endoplasmic reticulum stress response signaling pathway (AID 1159516; active means well fitted activation curve with a large enough effect in the signal ratio in the repeat runs, not every such curve was filed as active; the % refers to the signal ratio; further: on the % scale 0 is the no-effect control and ±100 the full control effect)
Outline: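 Beta-lactamase expression from the ER stress response element in HeLa reporter cells is quantified with the LiveBLAzer B/G FRET substrate, read at 405 nm excitation after 2 hr at room temperature, following 5 hr compound treatment at 37 C.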

[6] = qHTS assay to identify small molecule agonists of the endoplasmic reticulum stress response signaling pathway - cell viability counter screen (AID 1159517); further: series mostly up to about 61 µM; on the % scale 0 is the no-effect control and ±100 the full control effect; nearly all actives have a fitted effect of over 50% in size
Outline: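 In parallel with the ESRE reporter read, cytotoxicity was scored by CellTiter-Glo luminescence (30 min, room temperature) on HeLa ESRE-bla cells dosed for 5 hr.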

[7] = qHTS assay to identify small molecule antagonists of the retinoid-related orphan receptor gamma (ROR-gamma) signaling pathway - cell viability counter screen (AID 1159520; active means well fitted curve in the direction sought with a large enough effect in the repeat runs; an effect the other way counts as inactive or inconclusive; further: on the % scale 0 is the no-effect control and ±100 the full control effect; nearly all actives have a fitted effect of over 50% in size)
Outline: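 Tet-on ROR gamma CHO cells were given compounds for 2 hr, then doxycycline hyclate at 1 uM final, and incubated 16 hr at 37 C. Viability was measured as ATP content by CellTiter-Glo luminescence.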

[8] = target: Nuclear receptor ROR-gamma (Homo sapiens) (UniProt P51449); test: qHTS assay to identify small molecule antagonists of the retinoid-related orphan receptor gamma (ROR-gamma) signaling pathway (AID 1159521; active means well fitted curve in the direction sought with a large enough effect in the repeat runs; an effect the other way counts as inactive or inconclusive)
Outline: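 Test compounds were applied to Tet-on RORγ CHO cells 2 h ahead of doxycycline hyclate (1 uM final). Luciferase reporter activity was quantified by luminescence after 16 h at 37 C and 5% CO2.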

[9] = qHTS assay to identify small molecule agonists of the AP-1 signaling pathway - cell viability counter screen (AID 1159525); further: nearly all actives have a fitted effect of over 55% in size
Outline: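 Same-well cytotoxicity counter screen of the Tox21 10K library in ME-180 cells. The readout is ATP-dependent luminescence after 5 h compound treatment. Data are normalised to DMSO and tetra n-octyl ammonium bromide controls.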

[10] = qHTS assay to identify small molecule agonists of the AP-1 signaling pathway (AID 1159526); further: on the % scale 0 is the no-effect control and ±100 the full control effect

C[C@H](NC(CCc1ccccc1)C(=O)O)C(=O)N1CCC[C@H]1C(=O)O (stereo not given in full)
inactive: Potency [1] | Potency [2] | outcome [3] | outcome [4] | outcome [5] | outcome [6] | outcome [7] | Potency [8] | Potency [9] | outcome [10]

CCOC(=O)c1cccc(N)c1
inactive: Potency [1] | Potency [2] | outcome [3] | outcome [4] | outcome [5] | outcome [6] | outcome [7] | Potency [8] | Potency [9] | outcome [10]

CCCCCOC(=O)CCCCC
inactive: Potency [1] | Potency [2] | outcome [3] | outcome [4] | outcome [5] | outcome [6] | outcome [7] | Potency [8] | Potency [9] | outcome [10]

CO[C@]12C[C@@H](COC(=O)c3cncc(Br)c3)CN(C)[C@@H]1Cc1cn(C)c3cccc2c13
inactive: Potency [1] | Potency [2] | outcome [3] | outcome [4] | outcome [5] | outcome [6] | outcome [7] | Potency [8] | Potency [9] | outcome [10]

C=COCC1CCC(CO)CC1 (stereo not given)
inactive: Potency [1] | Potency [2] | outcome [3] | outcome [4] | outcome [5] | outcome [6] | outcome [7] | Potency [8] | Potency [9] | outcome [10]

NS(=O)(=O)c1ccccc1Cl
inactive: Potency [1] | Potency [2] | outcome [3] | outcome [4] | outcome [5] | outcome [6] | outcome [7] | Potency [8] | Potency [9] | outcome [10]

ClC(Cl)(Br)Br
inactive: Potency [1] | Potency [2] | outcome [3] | outcome [4] | outcome [5] | outcome [6] | outcome [7] | Potency [8] | Potency [9] | outcome [10]

C=CCS(=O)(=O)O
inactive: Potency [1] | Potency [2] | outcome [3] | outcome [4] | outcome [5] | outcome [6] | outcome [7] | Potency [8] | Potency [9] | outcome [10]

COC(=O)CC(C)=O
inactive: Potency [1] | Potency [2] | outcome [3] | outcome [4] | outcome [5] | outcome [6] | outcome [7] | Potency [8] | Potency [9] | outcome [10]

CCCCCCCCCCCCCCCCC
inactive: Potency [1] | Potency [2] | outcome [3] | outcome [4] | outcome [5] | outcome [6] | outcome [7] | Potency [8] | Potency [9] | outcome [10]

CCS(=O)(=O)c1ccc(OC)c(C(=O)OC)c1
inactive: Potency [1] | Potency [2] | outcome [3] | outcome [4] | outcome [5] | outcome [6] | outcome [7] | Potency [8] | Potency [9] | outcome [10]

CC1=CC(C)C(C=O)CC1 (stereo not given)
inactive: Potency [1] | Potency [2] | outcome [3] | outcome [4] | outcome [5] | outcome [6] | outcome [7] | Potency [8] | Potency [9] | outcome [10]

C[C@@H]1CCN(C(=O)[C@H](CCCN=C(N)N)NS(=O)(=O)c2cccc3c2NC[C@H](C)C3)[C@@H](C(=O)O)C1
inactive: Potency [1] | Potency [2] | outcome [3] | outcome [4] | outcome [5] | outcome [6] | outcome [7] | Potency [8] | Potency [9] | outcome [10]

CN1CCC(=C2c3ccccc3CC(=O)c3sccc32)CC1
inactive: Potency [1] | Potency [2] | outcome [3] | outcome [4] | outcome [5] | outcome [6] | outcome [7] | Potency [8] | Potency [9] | outcome [10]

C[C@H]1C[C@@H](O)CC(C)(C)C1
inactive: Potency [1] | Potency [2] | outcome [3] | outcome [4] | outcome [5] | outcome [6] | outcome [7] | Potency [8] | Potency [9] | outcome [10]

C1CN(CCOCCN2CCOCC2)CCO1
inactive: Potency [1] | Potency [2] | outcome [3] | outcome [4] | outcome [5] | outcome [6] | outcome [7] | Potency [8] | Potency [9] | outcome [10]

O=Cc1cccc([N+](=O)[O-])c1
inactive: Potency [1] | Potency [2] | outcome [3] | outcome [4] | outcome [5] | outcome [6] | outcome [7] | Potency [8] | Potency [9] | outcome [10]

N=C(N)c1ccc2cc(OC(=O)c3ccc(N=C(N)N)cc3)ccc2c1
inactive: Potency [1] | Potency [2] | outcome [3] | outcome [4] | outcome [5] | outcome [6] | outcome [7] | Potency [8] | Potency [9] | outcome [10]

CC(C)(CC(=O)O)C(=O)O
inactive: Potency [1] | Potency [2] | outcome [3] | outcome [4] | outcome [5] | outcome [6] | outcome [7] | Potency [8] | Potency [9] | outcome [10]

CC(C)NCCCC1(C(N)=O)c2ccccc2-c2ccccc21
inactive: Potency [1] | Potency [2] | outcome [3] | outcome [4] | outcome [5] | outcome [6] | outcome [7] | Potency [8] | Potency [9] | outcome [10]

NCCCNCCSP(=O)(O)O
inactive: activity change, negative = cytotoxicity [1] 6.38% [at 13.2 µM] | viability change, negative = cytotoxic [2] 2.84% [at 6.95 µM] | activation [3] 0.134% [at 6.95 µM] | activity, negative = cytotoxic [4] 0.56% [at 6.95 µM] | activation [5] 0.0202% [at 6.95 µM] | activity change, negative = cytotoxicity [6] 10.1% [at 6.95 µM] | activity, negative = cytotoxicity [7] 4.74% [at 8.39 µM] | activity change, negative = inhibition [8] 18.8% [at 8.39 µM] | viability change, negative = cytotoxic [9] -1.42% [at 6.97 µM] | activation [10] -2.28% [at 6.97 µM]

CCc1ccc(O)c(OC)c1
inactive: Potency [1] | Potency [2] | outcome [3] | outcome [4] | outcome [5] | outcome [6] | outcome [7] | Potency [8] | Potency [9] | outcome [10]

CCN(CC)CCOCCOC(=O)C1(c2ccccc2)CCCC1
inactive: Potency [1] | Potency [2] | outcome [3] | outcome [4] | outcome [5] | outcome [6] | outcome [7] | Potency [8] | Potency [9] | outcome [10]

NC(=O)c1ccc(N)cc1
inactive: Potency [1] | Potency [2] | outcome [3] | outcome [4] | outcome [5] | outcome [6] | outcome [7] | Potency [8] | Potency [9] | outcome [10]

NS(=O)(=O)c1cc(C(=O)O)cc(N2CCCC2)c1Oc1ccccc1
inactive: Potency [1] | Potency [2] | outcome [3] | outcome [4] | outcome [5] | outcome [6] | outcome [7] | Potency [8] | Potency [9] | outcome [10]

CCOc1ccc(C(=O)OCCN(CC)CC)cc1
inactive: Potency [1] | Potency [2] | outcome [3] | outcome [4] | outcome [5] | outcome [6] | outcome [7] | Potency [8] | Potency [9] | outcome [10]

CCCN1CCCC[C@H]1C(=O)Nc1c(C)cccc1C
inactive: Potency [1] | Potency [2] | outcome [3] | outcome [4] | outcome [5] | outcome [6] | outcome [7] | Potency [8] | Potency [9] | outcome [10]

CCCCCCCCCCCCN(CCCCCCCCCCCC)CCCCCCCCCCCC
inactive: Potency [1] | Potency [2] | outcome [3] | outcome [4] | outcome [5] | outcome [6] | outcome [7] | Potency [8] | Potency [9] | outcome [10]

CCOC(=O)CCC(C)=O
inactive: Potency [1] | Potency [2] | outcome [3] | outcome [4] | outcome [5] | outcome [6] | outcome [7] | Potency [8] | Potency [9] | outcome [10]

C=C(C)C(=O)OCCCCCCCC(C)C
inactive: Potency [1] | Potency [2] | outcome [3] | outcome [4] | outcome [5] | outcome [6] | outcome [7] | Potency [8] | Potency [9] | outcome [10]

COC(=O)[C@@H](N)Cc1ccc(O)c(O)c1
inactive: Potency [1] | Potency [2] | outcome [3] | outcome [4] | outcome [5] | outcome [6] | outcome [7] | Potency [8] | Potency [9] | outcome [10]

Nc1nc2c(ncn2COC(CO)CO)c(=O)[nH]1
inactive: Potency [1] | Potency [2] | outcome [3] | outcome [4] | outcome [5] | outcome [6] | outcome [7] | Potency [8] | Potency [9] | outcome [10]

COc1ccc(CCN(C)CCCC(C#N)(c2cc(OC)c(OC)c(OC)c2)C(C)C)cc1OC (stereo not given)
inactive: Potency [1] | Potency [2] | outcome [3] | outcome [4] | outcome [5] | outcome [6] | outcome [7] | Potency [8] | Potency [9] | outcome [10]

C=CCCCCCCCCC=O
inactive: Potency [1] | Potency [2] | outcome [3] | outcome [4] | outcome [5] | outcome [6] | outcome [7] | Potency [8] | Potency [9] | outcome [10]

CC(C)NC(=O)NC(C)C
inactive: Potency [1] | Potency [2] | outcome [3] | outcome [4] | outcome [5] | outcome [6] | outcome [7] | Potency [8] | Potency [9] | outcome [10]
